Assay outcomes as filed in PubChem BioAssay.
Hits are enriched below; roughly 8.1% of the tested compounds scored in any of these assays.
ELG1 repair inh – qHTS screen for small molecules that inhibit ELG1-dependent DNA repair in human embryonic kidney (HEK293T) cells expressing luciferase-tagged ELG1 | HEK293T ELG1-luciferase reporter, luminescence, 16 h; DNA damage induced by 5-fluorouridine | Potency, µM (titrated, usually from 46.1 µM), for inactives: top-dose activity change, negative = inhibition, actives largely listed as inhibitors | 330,000 compounds, 2.3% hits | AID 504467, 2011; also: % is scaled to controls: 0 for no effect and ±100 for the full control effect; nearly all actives have a fitted effect of over 55% in size
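Luminescence from the luciferase reporter, measured 30 min after ONE-Glo reagent at room temperature, was the read-out. Beforehand, 2,000 cells per well were exposed for 16 hr at 37 °C to 5-fluorouridine together with compound or vehicle.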
KB-3-1 tox – qHTS assay for MDR1-selective chemotherapeutics: Primary screen using the parental adenocarcinoma cell KB-3-1; KB-3-1 viability, CellTiter-Glo ATP luminescence, 72 h; Potency, µM (top dose mostly 46.1 µM), actives largely listed as cytotoxic; 400,000 compounds, 1.4% hits; AID 1347075, 2019; also: % is scaled to controls: 0 for no effect and ±100 for the full control effect; nearly all actives have a fitted effect of over 60% in size
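Using CellTiter-Glo luminescence, growth of non-resistant KB-3-1 adenocarcinoma cells is assessed 72 h after pin-tool compound addition at 37 °C. Normalized responses across the concentration series yield fitted curves.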
MCF10A rerep – A quantitative high throughput screen for small molecules that induce DNA re-replication in MCF 10a normal breast cells; MCF 10A DNA re-replication, Hoechst nuclear intensity, 48 h; Potency, µM (doses to about 46.1 µM), without a hit: at the top dose activity, positive = re-replication, actives largely listed as activators; 350,000 compounds, 2.9% hits; AID 624296, 2012; also: % of control where 0% means no effect; nearly all actives have a fitted effect of over 50% in size
SW480 rerep – A quantitative high throughput screen for small molecules that induce DNA re-replication in SW480 colon adenocarcinoma cells. Potency, µM (doses to about 46.1 µM), for inactives: at the highest dose re-replication activation, usual class: activators. SW480 DNA re-replication, Hoechst DNA content imaging, 48 h. 340,000 compounds, 1.8% hits; also: % of control where 0% means no effect; nearly all actives have a fitted effect of over 55% in size
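Image-based DNA-content assay: after two days of treatment, nuclei were labelled with the DNA dye Hoechst and imaged, and hits were compounds raising the count of nuclei showing high fluorescence intensity.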
KB-V1 cytotox – qHTS assay for MDR1-selective chemotherapeutics: Primary screen using the drug-selected MDR subline cells KB-V1; KB-V1 MDR cells viability, CellTiter-Glo, 72 h; Potency, µM (highest dose often 46.1 µM), actives largely listed as cytotoxic; 400,000 compounds, 3.4% hits; also: % is scaled to controls: 0 for no effect and ±100 for the full control effect; nearly all actives have a fitted effect of over 60% in size
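In this primary screen, KB-V1 cells overexpressing P-gp are incubated with library compounds (lowest to highest concentration) for 72 h at 37 degrees C before a luminescent ATP viability read.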
* hit, by the source's call; i = inactive; ? = inconclusive; . = no result shown; [ ] = another dose, or the depositor's remark. Calls follow the shape of the dose curve; as a rule, active = well fitted curve in the direction sought with a large enough effect; inconclusive = small, poorly fitted or top-dose-only effect, or another doubt; inactive = no such curve, though single readings can be large; an effect the other way counts as inactive or inconclusive. Potency is read from the fitted curve at half-maximal effect.

SMILES | ELG1 repair inh | KB-3-1 tox | MCF10A rerep | SW480 rerep | KB-V1 cytotox
CCCCCN(C(=O)CCC(=O)OCc1cccc(Cl)c1)c1c(N)n(CCCC)c(=O)[nH]c1=O | -17% | i | 25% | 3% | i
Cc1ccc(C)c(S(=O)(=O)N2CCN(C(=O)Cn3c(C(F)(F)F)nc4ccccc43)CC2)c1 | -23% | i | 0% | -6% | i
N#CCc1ccc(NC(=O)c2ccc(S(=O)(=O)N3CCCC3)cc2)cc1 | 21µM* | i | 30% | -8% | i
Cc1nn(-c2ccccc2)c2c1c(C)c(CCC(=O)N1CCOCC1)c(=O)n2C | -30% | i | ? | -7% | i
COc1ccc(NC(=O)c2c(C)nn(Cc3ccccc3)c2C)cc1S(=O)(=O)N(C)C | ? | i | -2% | -8% | i
COc1ccccc1N(C)S(=O)(=O)c1ccc(C(=O)Nc2ccncc2)cc1 | 12µM* | i | ? | -5% | i
Nc1ccc2cc3[nH]c4cc(N)ccc4c3nc2c1 | . | ? | 18µM* | 3.3µM* | i
C=C(C)COc1ccc(-c2n[nH]c(C)c2Oc2ccccc2OC)c(O)c1 | ? | ? | ? | 25% | ?
COc1ccc(OC)c(-n2c(N)c(C(=O)NCC3CCCO3)c3nc4ccccc4nc32)c1 (stereo not drawn) | 16µM* | i | 8.2µM* | 16µM* | i
COC(=O)Nc1ccc(SCC(=O)c2cccc([N+](=O)[O-])c2)cc1 | 1% | i | 23µM* | ? | i
O=C(Nc1ccc(F)cc1F)c1sccc1SCc1cccc(C(F)(F)F)c1 | 4% | i | 24% | -4% | 16µM*
CCn1nc(NC(=O)c2cccnc2)c2cc3cccc(C)c3nc21 | -4% | i | 7.1µM* | ? | i
CC(C)C(NC(=O)c1cccnc1)C(=O)O (stereo not drawn) | 3% | i | -46% | -87% | i
Cc1csc(NC(=O)c2ccc(S(=O)(=O)N(C)c3ccccc3)cc2)n1 | 23µM* | ? | ? | 5% | i
CCOc1ccc(-n2c(=S)sc3c(=O)[nH]c(SCC(=O)NCC4CCCO4)nc32)cc1 (stereo not drawn) | -2% | i | 5% | 0% | i
COc1ccccc1NC(=O)c1ccc(S(=O)(=O)N(C)c2ccccc2OC)cc1 | ? | i | 8% | 2% | i
CCCCCCCC(=O)N/N=C/c1ccc(Br)cc1 | 3% | i | 7.3µM* | 18% | i
O=S(=O)(Nc1c(S(=O)(=O)c2ccccc2)c2nc3ccccc3nc2n1C1CCCCC1)c1ccccc1 | 1% | i | 2.9µM* | 14% | i
O=C(c1ccc(Cl)cc1)c1oc2ccccc2c1CS(=O)c1ccc(Cl)cc1 (stereo not drawn) | 5% | i | 20% | -2% | 21µM*
COc1ccc(-c2cc(NC=O)c3ncc(-c4cc(OC)c(OC)c(OC)c4)n3c2)cc1 | . | ? | . | . | 0.046µM*
CCCCN1C(=O)C(=O)c2cc(Cl)ccc21 | ? | ? | 23µM* | ? | ?
CCCCCCCCN1C(=O)[C@H](CC(=O)N2CCN(C(=O)c3ccco3)CC2)C[C@@]2(C(=O)OC)CC(C)(C)CC=C12 | . | i | . | . | ?
O=c1c2ccccc2nc(SCc2cccc(F)c2)n1Cc1ccco1 | -11% | ? | ? | -1% | 7.3µM*
N#Cc1cc(C#N)c(N2CCN(c3cccc(Cl)n3)CC2)nc1N | 1% | i | 3.3µM* | 20% | 18µM*
Cc1ccc(S(=O)(=O)N2CCCCC2)cc1NCC(=O)Nc1ccc(Br)cc1F | . | 3.3µM* | . | . | ?
SMILES | ELG1 repair inh | KB-3-1 tox | MCF10A rerep | SW480 rerep | KB-V1 cytotox
Cc1ccc2nc3c(c(N)c2c1)CCN3c1ccccc1 | 11% | i | 15% | 3% | ?
O=C(O)C1=C[C@H](c2ccc(Br)cc2)C[C@H](OCCCCO)O1 | 13% | i | 0% | -8% | i
O=C(Cc1nc2ccccc2[nH]c1=O)c1ccccc1 | ? | ? | 21µM* | 29% | i
CCc1ccc(C(=O)CSc2nnc(C3CC3)n2C2CC2)cc1 | ? | i | 15% | -3% | 12µM*
Brc1ccccc1-n1nnc(-c2cnc3ccccc3c2)n1 | . | i | -16% | 26%[9.22 µM] | i
CSc1ccc2nnc(-c3cccc(F)c3)n2n1 | 0% | i | 0% | -9% | 13µM*
O=[N+]([O-])c1ccc(N/N=C/c2sc(N3CCOCC3)nc2-c2ccccc2)c(S(=O)(=O)Nc2ccccc2Cl)c1 | ? | 9.2µM* | 10% | 13µM* | ?
O=C(NCC1CCCO1)c1c(O)nc2sccn2c1=O (stereo not drawn) | 5% | i | -18% | -6% | i
C#CC1(O)CCC2C3CCC4=C(CCC(=O)C4)C3CCC21C (stereo not drawn) | . | ? | 9% | -3% | 1.5µM*
CCc1nc2c(OCc3ccc(Cl)cc3Cl)cccn2c1N(C)C(=O)C1CC1 | . | i | . | . | i
O=C(CN1CCCC1)Nc1c2c(nc3ccccc13)N(Cc1ccccc1)CC2 | -2% | i | -5% | -5% | 23µM*
O=C(OCC(=O)N1CCN(c2ccccc2)CC1)c1ccc[n+]([O-])c1 | 14% | i | -2% | -1% | i
C[C@]12c3[nH]c4ccccc4c3CCN1C(=O)C(CC(=O)NCC13CC4CC(CC(C4)C1)C3)C[C@@H]2C(=O)N1CCCCC1 (stereo partly drawn) | ? | i | 9% | 17% | i
Cc1ccc(S(=O)(=O)NCCCNC(=O)OCc2ccccc2)cc1 | . | i | -1% | -4% | i
Nc1nnc(CCCCc2cccs2)o1 | 22% | i | -4% | 0% | i
CCCC(=O)Nc1nc(C)c(-c2csc(Nc3ccc(Cl)cc3)n2)s1 | ? | ? | ? | 1% | i
CC(Sc1ccsc1[N+](=O)[O-])C(=O)NCCc1ccc(Cl)cc1 (stereo not drawn) | 2% | ? | ? | ? | ?
CN(C)S(=O)(=O)c1cccc(-c2nnc(-c3ccccc3)o2)c1 | ? | i | 17% | 1% | 23µM*
N#Cc1c(NC(=O)CN2CCN(C(=O)c3ccco3)CC2)sc2c1CCCCC2 | ? | i | 3% | -4% | ?
O=C1/C(=C/Nc2ccc3c(c2)OCO3)CCc2ccccc21 | ? | ? | ? | ? | 23µM*
CCCN[C@@H]1C(=O)N2C(C(=O)OCCC)=C(C)CS[C@H]12 | 10% | i | 17% | 18% | ?
CC1(C)Cc2c(sc3nc(SCC(=O)NCc4ccco4)n(-c4ccccc4)c(=O)c23)CS1 | 9% | i | 7.1µM* | -1%[9.22 µM] | i
O=C(CSc1nccn(-c2ccc(Br)cc2)c1=O)NCc1ccccc1 | 6% | i | 19% | -3% | 13µM*
Cc1ccc(C(=O)CSc2nc(N)cc(=O)[nH]2)cc1C | -2% | i | -8% | -4% | i
